Measurements: PubChem BioAssay AID651551 (Sanford-Burnham Center for Chemical Genomics, 2012)

Test: GAPDH versus PEG-3 reporter suppression – cell-based, luminescence, counter-screen for PEG-3 promoter inhibitor project, SAR follow-up (AID 651551)
Conditions: HeLa PEG-Prom / GAPDH luciferase reporter, 6 or 24 h, run 2, 24 h; at 99 µM (top of the series)

SMILES | inhibition % (higher = more inhibition) [%]
Cc1cc(NC(=O)c2cccc(C)c2C)n(-c2nc3ccccc3[nH]2)n1 | 54.6
COc1ccc(-n2nc(C(=O)NCC(=O)Nc3cc(OC)c(OC)c(OC)c3)c3ccccc3c2=O)cc1OC | 71.7
Cc1cc(NC(=O)c2ccccc2)n(-c2nc3ccccc3[nH]2)n1 | -1.45
O=C(Nc1nc2ccccc2s1)c1nn(-c2ccccc2)c(=O)c2ccccc12 | 60.8
CCCn1nc(C(=O)Nc2nc3ccccc3s2)c2ccccc2c1=O | 44.3
Cc1cc(NC(=O)c2ccccc2C)n(-c2nc3ccccc3[nH]2)n1 | 76.4
O=C(Nc1nc(-c2ccccc2)cs1)c1nn(-c2ccccc2)c(=O)c2ccccc12 | 43.1
COCCCNC(=O)c1ccc(Cn2c(=O)c3ccccc3n(Cc3ccccc3C#N)c2=O)cc1 | 78
O=C(Nc1nccs1)c1nn(-c2ccccc2)c(=O)c2ccccc12 | 56.2
Cc1nc(NC(=O)c2ccccc2)sc1-c1csc(Nc2ccccc2Cl)n1 | 60.8
Cc1nc(NC(=O)c2ccccc2)sc1-c1csc(Nc2cccc(Cl)c2C)n1 | 46.8
Cc1nc(NC(=O)c2ccccc2)sc1-c1csc(Nc2ccccc2)n1 | 87.7
COc1ccccc1Nc1nc(-c2sc(NC(=O)c3ccco3)nc2C)cs1 | 76.4
COc1ccc(-n2nc(C(=O)NCC(=O)Nc3ccc(OC)c(OC)c3)c3ccccc3c2=O)cc1 | 86.5
CCCn1nc(C(=O)Nc2nc(-c3ccncc3)cs2)c2ccccc2c1=O | 72
Cc1ccc(Cl)cc1Nc1nc(-c2sc(NC(=O)c3ccco3)nc2C)cs1 | 85.8
CCCn1nc(C(=O)Nc2nc(-c3ccccn3)cs2)c2ccccc2c1=O | 71.7
COc1ccc(-n2nc(C(=O)NCC(=O)Nc3cccc(OC)c3)c3ccccc3c2=O)cc1 | 27.5
Cc1cc(NC(=O)c2ccccc2C(F)(F)F)n(-c2nc3ccccc3[nH]2)n1 | 95.1
CCn1nc(C(=O)Nc2nc(-c3ccccn3)cs2)c2ccccc2c1=O | 53.9
CCn1cc(C(=O)NCc2ccco2)c(=O)c2cc(S(=O)(=O)N3CCCC3)ccc21 | 48.4
COc1ccc(Cl)cc1Nc1nc(-c2sc(NC(=O)c3ccccc3)nc2C)cs1 | 75.6
Cc1cc(NC(=O)c2ccccc2)n(-c2nc3ccccc3n2C)n1 | 4.57
